# Bioassay records: PubChem BioAssay, several laboratories
# SIRT5 block – SIRT5 desuccinylase inhibitors, primary screen, biochemical, fluorescence imaging, single point, set 5; hit rate 1.1% among 330,000; NAD-dependent protein deacylase sirtuin-5, mitochondrial (Homo sapiens), Q9NXA8; inhibition, % at 15 µM; Purified SirT5, succinyl-peptide AMC, trypsin-coupled fluorescence; in the data active = inhibition above about 15%
# Casp6 inh – human caspase-6 inhibitors, primary screen, biochemical, VEID-R110 fluorescence, single point, set 2; purified caspase-6, Z-VEID-R110 cleavage fluorescence; P55212; inhibition, % at 12.5 µM; hit rate 0.53% among 350,000;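 active = mean inhibition across replicates at least about 35%, with every replicate also reaching that limit, limit read from the data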;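 also: 0% = median of neutral control wells and 100% = no fluorescence left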
# NSD2 HMT inh – NSD2 histone methyltransferase inhibitors, primary screen, biochemical, AlphaScreen, single concentration, set 2 | inhibition, % at 12.5 µM | NSD2 peptide methylation, 120 min | hit rate 0.54% among 310,000; in the data active = inhibition above about 50%
# Target sequence (O96028 whole entry, looked up): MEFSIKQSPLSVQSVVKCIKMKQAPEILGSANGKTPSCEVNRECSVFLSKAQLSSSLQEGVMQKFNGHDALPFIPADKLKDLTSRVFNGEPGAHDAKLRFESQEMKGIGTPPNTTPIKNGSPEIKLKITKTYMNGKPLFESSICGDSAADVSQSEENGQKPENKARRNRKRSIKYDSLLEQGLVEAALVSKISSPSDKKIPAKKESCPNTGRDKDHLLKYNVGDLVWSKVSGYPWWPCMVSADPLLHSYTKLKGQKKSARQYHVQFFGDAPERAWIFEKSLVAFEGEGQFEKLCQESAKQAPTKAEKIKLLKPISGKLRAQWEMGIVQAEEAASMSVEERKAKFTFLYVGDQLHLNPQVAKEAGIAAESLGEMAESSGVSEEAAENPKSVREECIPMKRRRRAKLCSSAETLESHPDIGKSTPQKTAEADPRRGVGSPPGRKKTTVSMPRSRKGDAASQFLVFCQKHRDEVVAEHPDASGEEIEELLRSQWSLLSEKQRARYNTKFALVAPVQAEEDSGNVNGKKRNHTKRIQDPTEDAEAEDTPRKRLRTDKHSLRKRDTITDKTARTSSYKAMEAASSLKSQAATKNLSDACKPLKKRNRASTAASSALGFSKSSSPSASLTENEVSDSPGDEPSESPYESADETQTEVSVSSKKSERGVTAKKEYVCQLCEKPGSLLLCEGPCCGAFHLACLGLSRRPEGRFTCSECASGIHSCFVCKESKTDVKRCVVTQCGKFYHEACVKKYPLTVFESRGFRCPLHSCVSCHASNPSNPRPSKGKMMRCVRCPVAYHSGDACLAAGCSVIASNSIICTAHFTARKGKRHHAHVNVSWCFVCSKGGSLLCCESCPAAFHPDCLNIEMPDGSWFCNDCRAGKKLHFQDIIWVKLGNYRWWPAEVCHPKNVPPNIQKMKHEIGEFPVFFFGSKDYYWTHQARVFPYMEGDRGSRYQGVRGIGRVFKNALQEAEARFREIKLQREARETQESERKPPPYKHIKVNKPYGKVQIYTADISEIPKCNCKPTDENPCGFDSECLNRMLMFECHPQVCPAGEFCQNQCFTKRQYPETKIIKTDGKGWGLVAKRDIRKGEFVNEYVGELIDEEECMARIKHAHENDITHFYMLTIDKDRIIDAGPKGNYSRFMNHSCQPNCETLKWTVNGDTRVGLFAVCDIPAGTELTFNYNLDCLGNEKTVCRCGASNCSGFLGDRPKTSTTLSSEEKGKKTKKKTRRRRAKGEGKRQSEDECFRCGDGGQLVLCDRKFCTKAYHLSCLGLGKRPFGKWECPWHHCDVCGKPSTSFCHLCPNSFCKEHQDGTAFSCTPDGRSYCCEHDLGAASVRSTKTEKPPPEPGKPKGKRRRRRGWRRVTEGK
# SUMO HTRF inh – inhibitors of in vitro SUMOylation cascade, primary screen, biochemical, HTRF, uHTS; inhibition, % at 35 µM; AID 2006, 2009; hit rate 0.36% among 290,000; HTRF SUMOylation assay, SAE1/SAE2 + UBC9; in the data active = inhibition above about 50%, passing the limit was not always enough
# The depositor's hits bear a star; / = not tested or not shown. The list is not random: actives were taken first. Their share in the collection is about 1.6%.
SMILES,SIRT5 block,Casp6 inh,NSD2 HMT inh,SUMO HTRF inh
COC(=O)[C@@]1(Cc2ccc(F)cc2)[C@H]2c3cc(C(=O)N4CCCC4)n(Cc4cc(F)cc5c4OCOC5)c3C[C@H]2CN1C(=O)c1ccccc1,22*,-2,/,/
COCC(C)n1c(C)cc(C(=O)COC(=O)CCc2nc3ccccc3c(=O)[nH]2)c1C (configuration not stated),20*,-4,1,-7
CC(C)Sc1nc2ccc(Br)cc2[nH]1,-4,-3,/,4
O=C(NC1CC1)c1c(O)c2ccccc2[nH]c1=O,1,45*,0,9
Cc1ccc(S(=O)(=O)NC(=O)Nc2ccc(C)cn2)cc1,98*,-5,/,17
Cc1onc(-c2ccc(Cl)cc2Cl)c1-c1csc(N/N=C/c2ccccc2Cl)n1,/,38*,-1,12
COc1ccc(CN(C)C[C@@H]2Oc3ccc(NS(=O)(=O)c4c(C)noc4C)cc3CC(=O)N([C@@H](C)CO)C[C@@H]2C)cc1,24*,-1,/,/
COc1ccc(S(=O)(=O)N(C)C[C@@H]2OCCCC[C@H](C)Oc3ccc(NS(=O)(=O)c4ccc(C)cc4)cc3C(=O)N([C@@H](C)CO)C[C@H]2C)cc1,4,-2,/,/
Fc1ccc(-c2nnc3n2CCCCC3)cc1,17*,1,0,3
COc1ccc(NC(=O)Nc2ccc3c(c2)CC(=O)N([C@@H](C)CO)C[C@H](C)[C@@H](CN(C)Cc2ccc(Oc4ccccc4)cc2)O3)cc1,23*,0,/,/
COc1ccc(NC(=O)N[C@H]2C=C[C@H](CC(=O)NCc3ccccn3)O[C@@H]2CO)cc1,-2,1,/,/
O=C(O)CSc1cc(NS(=O)(=O)c2cccc([N+](=O)[O-])c2)c2ccccc2c1O,6,68*,/,88*
C[C@@H]1CN([C@@H](C)CO)S(=O)(=O)c2ccc(-c3cccc(F)c3)cc2O[C@H]1CN(C)S(=O)(=O)c1ccccc1,13,5,/,/
O=C(Nc1cc(F)ccc1F)N1CCCCN2[C@H](C1)[C@H](c1ccc(-c3ccccc3)cc1)[C@@H]2CO,3,0,/,/
CC(C)C#Cc1ccc2c(c1)O[C@@H](CN(C)Cc1ccccc1)[C@@H](C)CN([C@@H](C)CO)S2(=O)=O,17*,0,/,/
COc1ccccc1CNC(=O)C[C@@H]1CC[C@@H]2[C@H](COC[C@H](O)CN2Cc2cccc(-c3ccncc3)c2)O1,0,-1,/,/
CC(=O)Nc1cccc(NC(=O)c2ccc(Br)cc2)c1,3,15,-1,1
CCn1c(C)nc2cc(C(=O)N/N=C/c3ccc(O)c(O)c3O)ccc21,6,6,45,68*
ON=C(c1ccccc1)c1ccc2c3c(cccc13)CC2,-1,-1,13,/
O=S(=O)(c1ccc(F)cc1)N1CCCCN2[C@H](CO)[C@H](c3ccc(-c4ccccc4F)cc3)[C@@H]2C1,20*,-2,/,/
Cc1ccc(C)c(/C=C/C(=O)c2ccccc(=O)c2O)c1,/,/,9,21
C[C@@H]1C=C(C(=O)N2CCCCCCC2)O[C@H](OCc2ccc(CO)cc2)C1,-10,1,/,/
Cc1[nH][nH]c(=O)c1C(c1c(C)[nH][nH]c1=O)c1cn(Cc2cccc3ccccc23)c2ccccc12,/,/,/,79
COc1ccc([Si](C)(C)[C@H]2[C@H](CCO)O[C@@]3(C(=O)N(Cc4ccccc4)c4ccc(N5CCC5=O)cc43)[C@@H]2C)cc1,17*,3,/,/
C[C@H](CO)N1C[C@H](C)[C@H](CN(C)C(=O)Cc2ccccc2)Oc2ncc(C3=CCCCC3)cc2C1=O,21*,1,/,/
O=C(C1CC1)N1CC2(C1)[C@H](c1ccccc1)[C@@H](CO)N2Cc1nccs1,1,-3,/,/
O=S(=O)(c1ccc(F)cc1)N1CCCCN2[C@H](C1)[C@H](c1ccc(C#CC3CCCC3)cc1)[C@@H]2CO,18*,0,/,/
